Values joined by “and” are separate entries in the source; they are usually repeats but may differ in a detail not shown here. Identical values can stand only once. Active and inactive are the calls of the source. Unless noted, how the calls were made is not given here.
Tests used:
[1] = test system: Wnt5a (protein binding on small-molecule microarray); assay: Wnt5a binders on small-molecule microarray, primary screen, biophysical, 635/667 nm fluorescence (AID 1142); conditions: 635 nm fluorescence, higher = more signal;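 further: fluorescence read at 667 nm with signal to noise per printed feature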
[2] = cell viability in Huh7 cells, primary screen, cytotoxicity control for HCV replication inhibitor project, CellTiter-Glo luminescence, basal, 48 h (AID 1143); conditions: Huh7 HCV replicon, higher = more signal, called active from +8 up or from −8 down;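 further: Huh7 hepatoma cells carrying a hepatitis C replication reporter with no stimulus; test concentration not given here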
[3] = P. aeruginosa biofilm formation inhibitors, primary screen, PAO1 strain, BacTiter-Glo luminescence, LB-PBS (AID 1144); conditions: 12 h, higher = more signal
[4] = CREB reporter modulators without forskolin, primary screen, cell-based, PC12, CRE-LacZ reporter, unstimulated (AID 1145); conditions: no forskolin, luminescence, 4.5 h, higher = more signal, called active from +8 up or from −8 down
[5] = CREB reporter modulators under forskolin, primary screen, cell-based, PC12, CRE-LacZ reporter, forskolin-stimulated (AID 1146); conditions: luminescence, 4.5 h, higher = more signal, called active from +8 up or from −8 down;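 further: PC12 cells with 6xCRE LacZ reporter stimulated by forskolin 10 µM; beta-galactosidase reporter signal reflecting CREB driven transcription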
[6] = target: Streptavidin (Streptomyces avidinii) (UniProt P22629); assay: streptavidin binders on small-molecule microarray, primary screen, artefact control for SMM compound annotation, biophysical, 635/667 nm fluorescence (AID 1147); conditions: streptavidin binding, higher = more signal;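 further: signal reflects streptavidin binding to arrayed compounds as a control protein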
[7] = small-molecule binders of probe aInhba, primary screen, biochemical, small-molecule microarray, 635/667 nm fluorescence (AID 1148); conditions: higher = more signal;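 further: score merges 667nm spot fluorescence with signal-to-noise for antibody binding to printed compounds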
Torsin-1A (Homo sapiens) [8] = target: Torsin-1A (Homo sapiens) (UniProt O14656); assay: torsin A binders from cell lysate, primary screen, small-molecule microarray, wild-type, 635/667 nm (AID 1149); conditions: COS7 hTOR1A-WT lysate, 635 nm fluorescence, higher = more signal
Torsin-1A (Homo sapiens) [9] = target: Torsin-1A (Homo sapiens) (UniProt O14656); assay: small-molecule binders of mutant TOR1A in lysate, primary screen, cell lysate, small-molecule microarray, COS7 lysate, 635/667 nm fluorescence (AID 1150); conditions: COS7 hTOR1A mutant lysate, 635 nm fluorescence, higher = more signal;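 further: score pools 667 nm emission and signal to noise measuring lysate protein binding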
[10] = test system: Sonic hedgehog protein (Shh); assay: small-molecule binders of Shh protein, primary screen, biochemical, small-molecule microarray, 635/667 nm fluorescence (AID 1151); conditions: small-molecule microarray binding, 635 nm fluorescence; higher = more signal;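 further: Shh protein binding to compounds spotted on small-molecule microarray slides; score combines spot fluorescence intensity with signal-to-noise across triplicate slides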

Chain of Streptavidin (Streptomyces avidinii) (P22629 whole entry, looked up): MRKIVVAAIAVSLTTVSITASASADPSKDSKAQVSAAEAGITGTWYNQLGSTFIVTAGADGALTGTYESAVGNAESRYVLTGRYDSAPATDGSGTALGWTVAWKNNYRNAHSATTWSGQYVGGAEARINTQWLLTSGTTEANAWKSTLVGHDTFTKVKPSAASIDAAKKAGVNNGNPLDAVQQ
Chain of Torsin-1A (Homo sapiens) (O14656 whole entry, looked up): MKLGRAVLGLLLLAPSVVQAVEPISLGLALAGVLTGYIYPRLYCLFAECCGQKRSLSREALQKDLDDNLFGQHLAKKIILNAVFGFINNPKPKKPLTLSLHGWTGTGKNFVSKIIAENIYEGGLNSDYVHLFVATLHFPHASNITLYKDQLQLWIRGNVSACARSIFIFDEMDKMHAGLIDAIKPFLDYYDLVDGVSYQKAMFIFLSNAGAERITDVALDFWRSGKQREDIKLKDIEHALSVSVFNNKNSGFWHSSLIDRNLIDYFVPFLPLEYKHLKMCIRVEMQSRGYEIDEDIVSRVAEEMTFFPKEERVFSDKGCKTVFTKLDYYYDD

| Compound | composite z-score [1] | z-score [2] | z-score [3] | z-score [4] | z-score [5] | composite z-score [6] | composite z-score [7] | composite z-score (Torsin-1A (Homo sapiens) [8]) | composite z-score (Torsin-1A (Homo sapiens) [9]) | composite z-score [10] |
| --- | --- | --- | --- | --- | --- | --- | --- | --- | --- | --- |
| C=CCN(CCCC)C(=O)C(c1cccs1)N(C(=O)/C=C\C(=O)O)c1c(Cl)cccc1CO (stereo not given) | -1.57 and -1.27 | 0.665 (inactive) and 0.504 (inactive) | -0.428 (inactive) and 0.0609 (inactive) | -0.761 (inactive) and 0.329 (inactive) | 0.325 (inactive) and -0.167 (inactive) | -1.55 and -0.309 | -0.38 and -0.186 | -4.75 and -2.7 | -3.62 and -2.89 | -1.48 and -1.63 |
| C=CCN(Cc1ccccc1)C(=O)C1N(C(C)(C)CO)C(=O)C2C(C(=O)O)C3C=CC21O3 (stereo not given) | -0.578 and -0.945 | 0.283 (inactive) and 0.582 (inactive) | 1.51 (inactive) and -1.52 (inactive) | -0.224 (inactive) and -1.57 (inactive) | -0.141 (inactive) and -0.418 (inactive) | -1.56 and -1.49 | -0.231 and -0.213 | -0.396 and -3.85 | -1.19 and -2.15 | -1.17 and -1.73 |
| COC(=O)C1=C(C)N(Cc2ccccc2)[C@]23O[C@](C(=O)OC)(C(=O)N2[C@@H]1c1ccccc1)[C@H]1C(=O)N(c2ccccc2)C(=O)[C@H]13 | 0.115 and 0.0304 | -0.123 (inactive) and -0.532 (inactive) | -1.18 (inactive) | -0.165 (inactive) and 0.472 (inactive) | -1.65 (inactive) and -0.623 (inactive) | 0.32 and 0.436 | 0.201 and -0.0552 | 0.718 and 0.667 | 0.476 and 0.211 | 0.833 and 1.14 |
| C=CCN(CCCC)C(=O)C1N(CCCCCCO)C(=O)C2C(C(=O)O)C3C=CC21O3 (stereo not given) | -0.718 and -0.319 | 0.427 (inactive) and 0.424 (inactive) | 0.759 (inactive) and 2.36 (inactive) | 0.0645 (inactive) and -0.769 (inactive) | 0.149 (inactive) and 0.147 (inactive) | -1.46 and -1.12 | -0.35 and -0.312 | 1.31 and -1.36 | -2.04 and -2.49 | -1.18 and -1.43 |
| C=CCN(CCCCC)C(=O)C1N(c2c(Cl)cccc2CO)C(=O)C2C(C(=O)O)C3C=CC21O3 (stereo not given) | -0.65 and -1.3 | 0.0928 (inactive) and -0.313 (inactive) | -0.568 (inactive) and -0.00991 (inactive) | 0.467 (inactive) and 0.199 (inactive) | 0.209 (inactive) and -0.0386 (inactive) | -1.41 | -0.258 and -0.152 | -1.44 and -3.52 | -1.09 and -2.63 | -0.333 and -1.79 |
| C=CCN(CCCC)C(=O)C1N(C(C)(C)CO)C(=O)C2C(C(=O)O)C3C=CC21O3 (stereo not given) | -1.3 and -0.176 | 0.194 (inactive) and -0.11 (inactive) | 0.264 (inactive) and 1.42 (inactive) | -0.627 (inactive) and -0.611 (inactive) | -0.414 (inactive) and -0.388 (inactive) | -1.54 and -1.29 | -0.208 and -0.157 | -2.92 and -2.18 | -2.77 and -2.67 | -1.07 and -0.475 |
| COC(=O)[C@@]1(Cc2ccc(OC)cc2)[C@H]2c3cc(C(=O)N(C)C)n(Cc4ccc(O)c(OC)c4)c3C[C@H]2CN1C(=O)c1ccccc1 | 0.0905 and 0.294 | -1.03 (inactive) and -2.86 (inactive) | 0.209 (inactive) and 0.769 (inactive) | 0.583 (inactive) and 0.197 (inactive) | 0.217 (inactive) and -0.742 (inactive) | 1.09 and 0.758 | 0.293 and 0.714 | 0.934 and 0.0765 | 0.692 and 0.318 | 1.02 and -0.291 |
| Cc1cc2c(nc1C)CCCN2CC(O)CN1CCCc2nc(-c3ccc(Br)cc3)ccc21 (stereo not given) | 0.573 and 1.08 | -0.721 (inactive) and -1.07 (inactive) | -0.0664 (inactive) and 0.806 (inactive) | 0.0167 (inactive) and 0.382 (inactive) | -0.362 (inactive) and -0.274 (inactive) | 1.4 and 1.8 | 0.496 and 0.639 | 0.501 and 0.62 | 0.797 and 0.251 | 1.13 and 1.11 |
| COC(=O)C1=C(C)N(Cc2ccccc2)C2=C(C(C)=O)[C@H](c3ccccc3)[C@@](O)(C(=O)OC)C(=O)N2[C@@H]1c1ccccc1 | 0.142 and -0.0685 | -0.912 (inactive) and -3.17 (inactive) | -1.5 (inactive) | 1.1 (inactive) and 0.916 (inactive) | -0.213 (inactive) and -0.284 (inactive) | 0.499 and -0.212 | 0.105 and -0.171 | 0.576 and -0.313 | 0.9 and -0.211 | 0.686 and 0.16 |
| COC(=O)[C@@]1(Cc2ccc(F)cc2)[C@H]2c3cc(C(=O)N4CCCC4)n(Cc4c(CO)[nH]cc(C)c4=O)c3C[C@H]2CN1C(=O)c1ccccc1 | 2.18 and 0.117 | -1.28 (inactive) and -0.88 (inactive) | -0.0556 (inactive) and 0.0252 (inactive) | 0.762 (inactive) and 0.962 (inactive) | 3.71 (inactive) and 3.05 (inactive) | 0.418 and -0.248 | 1.24 and 0.131 | 0.113 and -0.501 | 0.797 and 0.232 | -0.552 and -0.661 |
| C=CCN(CCCCC)C(=O)C1N(CCOCCO)C(=O)C2C(C(=O)O)C3C=CC21O3 (stereo not given) | -1.49 and -0.76 | 0.41 (inactive) and -0.417 (inactive) | 1.73 (inactive) and 1.24 (inactive) | 0.866 (inactive) and 0.601 (inactive) | 0.17 (inactive) and -0.469 (inactive) | -1.6 and -1.66 | -0.278 and -0.3 | -2.98 and -2.79 | -0.411 and -1.26 | -1.44 and -0.292 |
| C#CCN1C(/C=C/c2ccccc2)C(=O)OC[C@H]1c1ccccc1 (stereo not given in full) | 0.161 and 0.111 | -5.93 (inactive) and -0.403 (inactive) | -0.793 (inactive) | 2.48 (inactive) and -0.682 (inactive) | -1.66 (inactive) and -0.836 (inactive) | -0.0296 and -0.175 | -0.0853 and 0.0807 | 0.419 and -0.479 | 0.436 and 0.128 | 0.713 and 1.03 |
| CC(CO)N1C(=O)[C@@H]2C3C(=O)OCCC=C[C@H]3OC23C=CCN(c2ccc(Cl)cc2)C(=O)[C@@H]13 (stereo not given in full) | -0.396 and -0.34 | -0.666 (inactive) and -0.787 (inactive) | 1.06 (inactive) and 0.664 (inactive) | 0.187 (inactive) and 0.325 (inactive) | -0.613 (inactive) and 0.478 (inactive) | -0.9 and 0.152 | -0.111 and 0.0541 | -1.09 and -1.53 | -2.42 and -1.49 | -0.359 and 0.829 |
| C=CCN(Cc1ccccc1)C(=O)C1N(CCCCCCO)C(=O)C2C(C(=O)O)C3C=CC21O3 (stereo not given) | -1.02 and -1.77 | -0.118 (inactive) and 0.533 (inactive) | -0.12 (inactive) and -1.45 (inactive) | -1.31 (inactive) and -1.44 (inactive) | -0.665 (inactive) and -0.279 (inactive) | -1.02 and -1.77 | -0.159 and -0.21 | -3.02 and -4.56 | -2.45 and 0.914 | -1.62 and -1.85 |
| CCOC(=O)[C@H](CC(C)C)NC(=O)CCC1CC(OC(=O)NCc2cccc3ccccc23)CC2(CCCC(COC(=O)NCc3ccccc3)O2)O1 (stereo not given in full) | -0.147 | -0.649 (inactive) | -0.583 (inactive) | 0.286 (inactive) | 1.5 (inactive) | -0.339 | 0.0038 | -1.07 | -0.964 | -0.0293 |
| C=CCN(CCCC)C(=O)C1N(c2c(Cl)cccc2CO)C(=O)C2C(C(=O)O)C3C=CC21O3 (stereo not given) | -0.77 and -0.986 | -0.0286 (inactive) and -0.784 (inactive) | 0.0942 (inactive) and -2.19 (inactive) | -0.887 (inactive) and -1.3 (inactive) | -0.718 (inactive) and -0.285 (inactive) | -1.03 and -2 | -0.231 and 0.72 | -1.67 and 1.69 | -0.696 and 0.827 | -0.979 and -1.17 |
| C=CCN(C(=O)C1N(C(C)(C)CO)C(=O)C2C(C(=O)O)C3C=CC21O3)c1ccc(OC)cc1 (stereo not given) | -0.737 and -0.572 | -0.265 (inactive) and -0.156 (inactive) | 1.42 (inactive) | -0.761 (inactive) and -0.501 (inactive) | -1.27 (inactive) and -0.62 (inactive) | -1.73 and -1.67 | -0.227 and -0.38 | -2.67 and -1.85 | -1.25 and -2.3 | -0.639 and -2.16 |
| C=CCN(C(=O)C1N(CCCCCCO)C(=O)C2C(C(=O)O)C3C=CC21O3)c1ccc(OC)cc1 (stereo not given) | 1.04 and -0.561 | 0.191 (inactive) and 0.252 (inactive) | 1.51 (inactive) | 0.0564 (inactive) and 0.724 (inactive) | -0.933 (inactive) and -0.173 (inactive) | -0.825 and -0.728 | -0.0791 and -0.0279 | -3.03 and -2.03 | -1.75 and -1.28 | -1.27 and -1.42 |
| COc1ccc(O[C@H]2C=C[C@@H](c3ccccc3)O[C@@H]2COC(=O)CCC(C)=NO[C@H](C)c2cn([C@H](CO)Cc3ccccc3)nn2)cc1 | 0.205 and -0.274 | -1.93 (inactive) and -1.7 (inactive) | 0.916 (inactive) and 1.05 (inactive) | 2.66 (inactive) and 1.53 (inactive) | 1.83 (inactive) and 0.775 (inactive) | 0.379 and 2.03 | 0.344 and 0.104 | 0.362 and 0.702 | 0.127 and 0.463 | 0.372 and 1.69 |
| C=CCN(Cc1ccccc1)C(=O)C(c1cccs1)N(C(=O)/C=C\C(=O)O)c1ccc(CCO)cc1 (stereo not given) | -1.26 and -0.913 | 0.735 (inactive) and 0.129 (inactive) | -0.732 (inactive) and -1.02 (inactive) | -0.0778 (inactive) and -0.0656 (inactive) | 0.0736 (inactive) and -0.183 (inactive) | -1.73 and -2.16 | -0.135 and -0.346 | -2.97 and -2.57 | -2.1 and -2.38 | -1.14 and -0.843 |
| CC(C)=NOC[C@@H](O)COCc1ccco1 | -0.0761 | 0.326 (inactive) | -0.209 (inactive) | -1.71 (inactive) | -0.619 (inactive) | -0.499 | -0.003 | -0.469 | 2.08 | 0.712 |
| CCOC(=O)c1ccc(NC(=O)O[C@H]2[C@H](OC(=O)Nc3ccccc3)[C@H](OC(=O)Nc3ccccc3)[C@@H](OC)O[C@@H]2CO)cc1 | 0.679 and 0.445 | -4.37 (inactive) and -5.71 (inactive) | 0.44 (inactive) and -0.118 (inactive) | -0.0484 (inactive) and 0.596 (inactive) | 0.359 (inactive) and -1.63 (inactive) | 1.06 and 0.79 | 0.189 and 0.232 | 0.147 and 0.386 | 0.592 and 0.568 | 1.17 and 1.63 |

Reference: PubChem BioAssay
